# Measured values from doi:10.1101/2025.02.07.636106.
# Columns and labels:
# [1] = target: Metastasis-associated protein MTA3 (UniProt Q9BTC8); assay: cross-link between two proteins; cross-linking mass spectrometry
# [2] = target: Methyl-CpG-binding domain protein 2 (UniProt Q9UBB5); assay: as above
# [3] = target: Protein DOP1B (UniProt Q9Y3R5); assay: as above
# [4] = target: Transcriptional repressor p66-alpha (UniProt Q86YP4); assay: as above
# [5] = target: Transcriptional repressor p66-beta (UniProt Q8WXI9); assay: as above
# [6] = target: Tyrosine-protein phosphatase non-receptor type 14 (UniProt Q15678); assay: as above
# [7] = target: Histone deacetylase 1 (UniProt Q13547); assay: cross-link between two proteins; affinity purification or IP with mass spectrometry; cross-linking mass spectrometry
# Chain of Histone deacetylase 1 (Q13547 whole entry): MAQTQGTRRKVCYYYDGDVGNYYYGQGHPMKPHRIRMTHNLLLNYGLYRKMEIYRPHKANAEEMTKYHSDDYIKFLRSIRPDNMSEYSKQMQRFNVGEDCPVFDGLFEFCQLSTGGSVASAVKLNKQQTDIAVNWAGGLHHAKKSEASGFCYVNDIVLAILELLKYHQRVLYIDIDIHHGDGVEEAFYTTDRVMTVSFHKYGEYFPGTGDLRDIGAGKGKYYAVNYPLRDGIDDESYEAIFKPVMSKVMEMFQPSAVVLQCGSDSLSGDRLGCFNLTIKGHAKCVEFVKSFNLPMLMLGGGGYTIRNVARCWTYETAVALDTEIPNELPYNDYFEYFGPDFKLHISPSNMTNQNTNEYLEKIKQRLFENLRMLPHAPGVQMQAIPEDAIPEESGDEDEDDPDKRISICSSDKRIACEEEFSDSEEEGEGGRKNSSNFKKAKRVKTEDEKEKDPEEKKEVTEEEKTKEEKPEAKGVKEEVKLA
# [8] = target: Elongation factor 1-alpha 1 (UniProt P68104); assay: cross-linking mass spectrometry
# [9] = target: Histone deacetylase 2 (UniProt Q92769); assay: cross-link between two proteins; cross-linking mass spectrometry
# Chain of Histone deacetylase 2 (Q92769 whole entry): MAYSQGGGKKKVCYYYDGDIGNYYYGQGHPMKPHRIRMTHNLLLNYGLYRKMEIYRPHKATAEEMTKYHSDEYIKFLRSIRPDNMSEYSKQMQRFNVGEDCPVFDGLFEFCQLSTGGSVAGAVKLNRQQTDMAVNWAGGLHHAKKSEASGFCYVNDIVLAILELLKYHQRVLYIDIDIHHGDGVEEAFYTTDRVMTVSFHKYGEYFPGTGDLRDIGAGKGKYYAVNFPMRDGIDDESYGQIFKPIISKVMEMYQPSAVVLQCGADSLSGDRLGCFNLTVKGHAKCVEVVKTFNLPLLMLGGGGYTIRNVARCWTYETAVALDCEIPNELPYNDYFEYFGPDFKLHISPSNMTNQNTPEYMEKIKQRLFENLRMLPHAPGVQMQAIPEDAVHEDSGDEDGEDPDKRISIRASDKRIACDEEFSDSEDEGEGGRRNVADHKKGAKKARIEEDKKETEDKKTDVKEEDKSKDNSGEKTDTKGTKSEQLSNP
# [10] = target: Peregrin (UniProt P55201); assay: as above
# [11] = target: 26S proteasome regulatory subunit 10B (UniProt P62333); assay: as above
# [12] = target: 26S proteasome non-ATPase regulatory subunit 7 (UniProt P51665); assay: as above
# [13] = target: Dolichyl-diphosphooligosaccharide--protein glycosyltransferase subunit DAD1 (UniProt P61803); assay: co-fractionation; cross-linking mass spectrometry
# Chain of Dolichyl-diphosphooligosaccharide--protein glycosyltransferase subunit DAD1 (P61803 whole entry): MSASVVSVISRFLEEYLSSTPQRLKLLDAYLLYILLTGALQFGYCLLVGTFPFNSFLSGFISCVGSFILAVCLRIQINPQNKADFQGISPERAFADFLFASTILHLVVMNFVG
# [14] = target: Melanoma inhibitory activity protein 2 (UniProt Q96PC5); assay: cross-link between two proteins; cross-linking mass spectrometry
# Chain of Melanoma inhibitory activity protein 2 (Q96PC5 whole entry): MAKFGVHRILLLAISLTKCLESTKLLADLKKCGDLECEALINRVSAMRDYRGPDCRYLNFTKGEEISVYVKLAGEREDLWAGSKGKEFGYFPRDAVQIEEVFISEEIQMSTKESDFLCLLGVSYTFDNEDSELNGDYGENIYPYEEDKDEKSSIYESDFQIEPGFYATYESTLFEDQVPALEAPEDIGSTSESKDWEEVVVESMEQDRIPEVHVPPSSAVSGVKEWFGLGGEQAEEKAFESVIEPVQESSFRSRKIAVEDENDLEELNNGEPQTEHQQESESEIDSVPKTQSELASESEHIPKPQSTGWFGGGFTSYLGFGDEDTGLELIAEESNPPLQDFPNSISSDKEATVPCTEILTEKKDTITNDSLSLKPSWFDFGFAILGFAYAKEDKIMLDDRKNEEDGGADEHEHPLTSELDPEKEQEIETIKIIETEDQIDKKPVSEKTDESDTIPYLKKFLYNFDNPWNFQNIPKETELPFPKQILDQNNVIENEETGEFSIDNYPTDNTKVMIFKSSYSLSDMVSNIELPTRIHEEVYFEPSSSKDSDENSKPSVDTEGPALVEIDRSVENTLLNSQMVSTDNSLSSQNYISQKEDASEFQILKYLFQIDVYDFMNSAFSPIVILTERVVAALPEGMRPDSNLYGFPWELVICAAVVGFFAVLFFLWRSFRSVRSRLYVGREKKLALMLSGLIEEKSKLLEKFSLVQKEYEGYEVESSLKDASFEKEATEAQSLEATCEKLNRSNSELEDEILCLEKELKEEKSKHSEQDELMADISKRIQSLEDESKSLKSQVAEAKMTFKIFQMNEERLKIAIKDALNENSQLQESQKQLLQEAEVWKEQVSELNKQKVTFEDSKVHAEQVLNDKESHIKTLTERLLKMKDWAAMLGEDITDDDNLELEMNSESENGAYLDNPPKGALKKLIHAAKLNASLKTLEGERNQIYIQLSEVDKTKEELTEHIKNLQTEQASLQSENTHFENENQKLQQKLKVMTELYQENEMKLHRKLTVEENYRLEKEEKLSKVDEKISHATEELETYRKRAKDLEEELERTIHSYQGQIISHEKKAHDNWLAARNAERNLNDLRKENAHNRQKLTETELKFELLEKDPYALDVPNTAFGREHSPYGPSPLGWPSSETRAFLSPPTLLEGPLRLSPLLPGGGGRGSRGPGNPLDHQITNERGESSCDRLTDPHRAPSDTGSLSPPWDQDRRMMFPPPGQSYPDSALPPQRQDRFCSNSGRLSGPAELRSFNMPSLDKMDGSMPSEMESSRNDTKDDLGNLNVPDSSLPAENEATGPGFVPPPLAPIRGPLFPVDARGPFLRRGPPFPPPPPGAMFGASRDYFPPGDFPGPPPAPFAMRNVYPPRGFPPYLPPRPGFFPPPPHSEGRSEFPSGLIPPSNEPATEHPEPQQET
# [15] = target: Zinc finger protein DPF3 (UniProt Q92784); assay: as above
# [16] = target: Proteasome subunit beta type-7 (UniProt Q99436); assay: cross-link between two proteins; co-fractionation; cross-linking mass spectrometry
# Chain of Proteasome subunit beta type-7 (Q99436 whole entry): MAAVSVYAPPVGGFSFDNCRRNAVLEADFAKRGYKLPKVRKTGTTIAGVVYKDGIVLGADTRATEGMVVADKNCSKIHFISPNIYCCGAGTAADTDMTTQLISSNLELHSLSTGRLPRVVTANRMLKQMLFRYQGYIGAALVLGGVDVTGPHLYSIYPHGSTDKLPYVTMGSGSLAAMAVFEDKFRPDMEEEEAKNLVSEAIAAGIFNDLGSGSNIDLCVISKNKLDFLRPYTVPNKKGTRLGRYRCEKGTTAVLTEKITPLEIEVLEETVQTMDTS
# [17] = target: Activity-dependent neuroprotector homeobox protein (UniProt Q9H2P0); assay: cross-link between two proteins; cross-linking mass spectrometry
# [18] = target: Histone deacetylase 2 (UniProt Q92769); assay: cross-link between two proteins; affinity purification or IP with mass spectrometry; cross-linking mass spectrometry
# [19] = target: Histone deacetylase 1 (UniProt Q13547); assay: cross-link between two proteins; cross-linking mass spectrometry
# [20] = target: Endoplasmic reticulum chaperone BiP (UniProt P11021); assay: as above
# [21] = target: Tubulin alpha-3E chain (UniProt Q6PEY2); assay: co-fractionation; co-fractionation; cross-linking mass spectrometry
# [22] = target: Lymphatic vessel endothelial hyaluronic acid receptor 1 (UniProt Q9Y5Y7); assay: cross-link between two proteins; cross-linking mass spectrometry
# [23] = target: Proteasome subunit alpha type-5 (UniProt P28066); assay: cross-link between two proteins; co-fractionation; cross-linking mass spectrometry
# [24] = target: Guanine nucleotide-binding protein G(i) subunit alpha-3 (UniProt P08754); assay: co-fractionation; co-fractionation; cross-linking mass spectrometry
# [25] = target: Histone-lysine N-methyltransferase, H3 lysine-36 specific (UniProt Q96L73); assay: cross-link between two proteins; cross-linking mass spectrometry
# [26] = target: Elongin-A (UniProt Q14241); assay: as above
# [27] = target: B-cell receptor-associated protein 29 (UniProt Q9UHQ4); assay: as above
# [28] = target: BTB/POZ domain-containing protein 7 (UniProt Q9P203); assay: as above
# [29] = target: AP-1 complex subunit mu-1 (UniProt Q9BXS5); assay: co-fractionation; cross-linking mass spectrometry
# Chain of AP-1 complex subunit mu-1 (Q9BXS5 whole entry, one chain of several): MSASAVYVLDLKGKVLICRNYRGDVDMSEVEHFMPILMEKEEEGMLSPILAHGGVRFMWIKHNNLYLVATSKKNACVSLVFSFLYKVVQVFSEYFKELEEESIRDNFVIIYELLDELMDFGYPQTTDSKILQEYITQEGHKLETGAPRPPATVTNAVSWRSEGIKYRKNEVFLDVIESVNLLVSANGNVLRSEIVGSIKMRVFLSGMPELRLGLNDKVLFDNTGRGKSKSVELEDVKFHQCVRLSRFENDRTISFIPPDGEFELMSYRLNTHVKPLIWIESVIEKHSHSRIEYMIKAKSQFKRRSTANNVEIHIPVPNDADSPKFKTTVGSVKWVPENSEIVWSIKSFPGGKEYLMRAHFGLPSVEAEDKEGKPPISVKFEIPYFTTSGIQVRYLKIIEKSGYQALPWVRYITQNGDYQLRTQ
# [30] = target: Abl interactor 1 (UniProt Q8IZP0); assay: co-fractionation; cross-linking mass spectrometry
# [31] = target: AP-2 complex subunit mu (UniProt Q96CW1); assay: cross-link between two proteins; co-fractionation; cross-linking mass spectrometry
# [32] = target: Histone-lysine N-methyltransferase 2A (UniProt Q03164); assay: cross-link between two proteins; cross-linking mass spectrometry
# [33] = target: Proteasome subunit beta type-4 (UniProt P28070); assay: cross-link between two proteins; co-fractionation; cross-linking mass spectrometry
# [34] = target: Dolichyl-diphosphooligosaccharide--protein glycosyltransferase 48 kDa subunit (UniProt P39656); assay: cross-link between two proteins; affinity purification or IP with mass spectrometry; cross-linking mass spectrometry
# [35] = target: AP-1 complex subunit sigma-1A (UniProt P61966); assay: cross-linking mass spectrometry
# [36] = target: Histone H2B type 1-M (UniProt Q99879); assay: cross-link between two proteins; cross-linking mass spectrometry
# [37] = target: KxDL motif-containing protein 1 (UniProt Q9BQD3); assay: as above
# [38] = target: Pre-mRNA-splicing factor CWC25 homolog (UniProt Q9NXE8); assay: as above
# [39] = target: Keratin, type I cytoskeletal 10 (UniProt P13645); assay: as above
# Chain of Keratin, type I cytoskeletal 10 (P13645 whole entry): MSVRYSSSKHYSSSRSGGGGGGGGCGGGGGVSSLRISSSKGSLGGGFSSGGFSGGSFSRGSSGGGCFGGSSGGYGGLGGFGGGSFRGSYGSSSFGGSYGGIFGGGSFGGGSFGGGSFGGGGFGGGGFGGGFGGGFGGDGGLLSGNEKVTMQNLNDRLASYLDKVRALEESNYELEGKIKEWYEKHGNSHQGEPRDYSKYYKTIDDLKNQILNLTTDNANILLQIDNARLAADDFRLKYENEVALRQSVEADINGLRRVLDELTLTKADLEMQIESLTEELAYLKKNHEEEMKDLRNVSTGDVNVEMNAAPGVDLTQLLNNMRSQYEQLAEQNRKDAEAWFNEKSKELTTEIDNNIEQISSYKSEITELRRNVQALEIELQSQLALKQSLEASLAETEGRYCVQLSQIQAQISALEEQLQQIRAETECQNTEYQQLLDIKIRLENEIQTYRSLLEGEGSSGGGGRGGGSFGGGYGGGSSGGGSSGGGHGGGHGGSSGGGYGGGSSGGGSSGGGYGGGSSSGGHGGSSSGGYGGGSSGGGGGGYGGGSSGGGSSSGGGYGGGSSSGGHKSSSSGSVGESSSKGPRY
# [40] = target: Cytochrome b-c1 complex subunit Rieske, mitochondrial (UniProt P47985); assay: as above
# [41] = target: Heat shock-related 70 kDa protein 2 (UniProt P54652); assay: co-fractionation; co-fractionation; cross-linking mass spectrometry
# [42] = target: Paired amphipathic helix protein Sin3a (UniProt Q96ST3); assay: cross-link between two proteins; cross-linking mass spectrometry
# [43] = target: 14-3-3 protein epsilon (UniProt P62258); assay: cross-linking mass spectrometry
# [44] = target: Calcineurin B homologous protein 1 (UniProt Q99653); assay: cross-linking mass spectrometry
# [45] = target: Charged multivesicular body protein 1a (UniProt Q9HD42); assay: cross-linking mass spectrometry
# Chain of Charged multivesicular body protein 1a (Q9HD42 whole entry): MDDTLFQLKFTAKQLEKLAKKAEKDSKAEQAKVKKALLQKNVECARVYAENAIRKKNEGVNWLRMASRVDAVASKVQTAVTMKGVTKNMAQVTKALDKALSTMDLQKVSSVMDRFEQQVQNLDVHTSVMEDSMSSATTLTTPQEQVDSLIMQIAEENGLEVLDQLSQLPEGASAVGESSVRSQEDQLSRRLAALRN
# [46] = target: Charged multivesicular body protein 1b (UniProt Q7LBR1); assay: cross-linking mass spectrometry
# [47] = target: Charged multivesicular body protein 3 (UniProt Q9Y3E7); assay: cross-linking mass spectrometry
# Chain of Charged multivesicular body protein 3 (Q9Y3E7 whole entry): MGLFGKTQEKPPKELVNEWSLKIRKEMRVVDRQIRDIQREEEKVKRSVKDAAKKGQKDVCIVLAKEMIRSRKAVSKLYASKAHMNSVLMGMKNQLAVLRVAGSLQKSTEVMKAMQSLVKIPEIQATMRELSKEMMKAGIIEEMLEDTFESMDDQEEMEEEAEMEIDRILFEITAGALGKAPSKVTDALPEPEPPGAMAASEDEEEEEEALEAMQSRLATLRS
# [48] = target: Charged multivesicular body protein 4b (UniProt Q9H444); assay: cross-linking mass spectrometry
# [49] = target: Endoplasmic reticulum resident protein 44 (UniProt Q9BS26); assay: cross-linking mass spectrometry
# [50] = target: Integrin beta-5 (UniProt P18084); assay: cross-linking mass spectrometry
# Chain of Heat shock protein HSP 90-beta, P08238 (P08238 whole entry): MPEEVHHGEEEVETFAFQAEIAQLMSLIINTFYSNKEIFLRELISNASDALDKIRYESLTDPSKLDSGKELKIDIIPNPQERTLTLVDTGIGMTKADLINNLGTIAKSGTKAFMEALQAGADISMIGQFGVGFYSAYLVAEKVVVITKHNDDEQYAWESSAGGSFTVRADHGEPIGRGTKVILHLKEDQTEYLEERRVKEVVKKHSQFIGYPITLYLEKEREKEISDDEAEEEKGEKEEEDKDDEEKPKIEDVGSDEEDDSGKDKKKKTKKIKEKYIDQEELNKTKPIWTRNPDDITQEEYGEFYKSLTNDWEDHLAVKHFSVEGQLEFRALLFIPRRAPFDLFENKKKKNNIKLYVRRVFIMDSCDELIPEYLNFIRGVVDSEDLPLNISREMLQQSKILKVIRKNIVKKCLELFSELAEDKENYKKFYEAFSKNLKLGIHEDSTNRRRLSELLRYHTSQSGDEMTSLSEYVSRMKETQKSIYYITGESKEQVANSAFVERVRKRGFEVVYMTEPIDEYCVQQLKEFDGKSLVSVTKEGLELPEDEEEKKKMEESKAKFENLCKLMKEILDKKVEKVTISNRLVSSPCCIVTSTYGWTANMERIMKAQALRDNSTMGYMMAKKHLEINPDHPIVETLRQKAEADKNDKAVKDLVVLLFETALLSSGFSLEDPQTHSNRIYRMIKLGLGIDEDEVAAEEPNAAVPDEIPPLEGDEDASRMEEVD
substance,measurement,setting,value
"Metastasis-associated protein MTA1, Q13330",listed as a hit,[1],yes
same,listed as a hit,[2],yes
same,listed as a hit,[3],yes
same,listed as a hit,[4],yes
same,listed as a hit,[5],yes
same,listed as a hit,[6],yes
same,listed as a hit,[7],yes
"Heat shock protein HSP 90-beta, P08238",listed as a hit,[8],yes
same,listed as a hit,[9],yes
same,listed as a hit,[10],yes
"Proteasome subunit alpha type-3, P25788",listed as a hit,[11],yes
"26S proteasome non-ATPase regulatory subunit 12, O00232",listed as a hit,[12],yes
"Dolichyl-diphosphooligosaccharide--protein glycosyltransferase subunit 2, P04844",listed as a hit,[13],yes
"Paired amphipathic helix protein Sin3b, O75182",listed as a hit,[7],yes
"Syntaxin-7, O15400",listed as a hit,[14],yes
same,listed as a hit,[15],yes
"Proteasome subunit alpha type-6, P60900",listed as a hit,[16],yes
"ATP-dependent chromatin remodeler CHD4, Q14839",listed as a hit,[17],yes
same,listed as a hit,[18],yes
"Collagen alpha-5(IV) chain, P29400",listed as a hit,[19],yes
"DNA/RNA-binding protein KIN17, O60870",listed as a hit,[20],yes
"Tubulin beta-4B chain, P68371",listed as a hit,[21],yes
"B-cell receptor-associated protein 31, P51572",listed as a hit,[22],yes
"Methyl-CpG-binding domain protein 3, O95983",listed as a hit,[18],yes
"Proteasome subunit alpha type-7, O14818",listed as a hit,[23],yes
"Guanine nucleotide-binding protein G(i) subunit alpha-2, P04899",listed as a hit,[24],yes
"Protein-L-isoaspartate(D-aspartate) O-methyltransferase, P22061",listed as a hit,[25],yes
"ATP synthase peripheral stalk subunit OSCP, mitochondrial, P48047",listed as a hit,[26],yes
"Leucine-rich repeat-containing protein 59, Q96AG4",listed as a hit,[27],yes
"Secretory carrier-associated membrane protein 3, O14828",listed as a hit,[28],yes
"AP-1 complex subunit sigma-1A, P61966",listed as a hit,[29],yes
"Cytoplasmic FMR1-interacting protein 1, Q7L576",listed as a hit,[30],yes
"AP-2 complex subunit alpha-1, O95782",listed as a hit,[31],yes
"Prohibitin 1, P35232",listed as a hit,[32],yes
"Dolichyl-diphosphooligosaccharide--protein glycosyltransferase subunit 1, P04843",listed as a hit,[13],yes
"Proteasome subunit beta type-1, P20618",listed as a hit,[33],yes
"Calnexin, P27824",listed as a hit,[34],yes
"AP-1 complex subunit gamma-1, O43747",listed as a hit,[35],yes
same,listed as a hit,[29],yes
"ADP/ATP translocase 3, P12236",listed as a hit,[36],yes
"Biogenesis of lysosome-related organelles complex 1 subunit 1, P78537",listed as a hit,[37],yes
"Transcriptional repressor p66-beta, Q8WXI9",listed as a hit,[38],yes
same,listed as a hit,[18],yes
"Keratin, type II cytoskeletal 1, P04264",listed as a hit,[39],yes
"Putative cytochrome b-c1 complex subunit Rieske-like protein 1, P0C7P4",listed as a hit,[40],yes
"Proteasome subunit beta type-3, P49720",listed as a hit,[16],yes
"Heat shock 70 kDa protein 6, P17066",listed as a hit,[41],yes
"Histone-binding protein RBBP7, Q16576",listed as a hit,[42],yes
same,listed as a hit,[18],yes
"14-3-3 protein gamma, P61981",listed as a hit,[43],yes
"Glycerol-3-phosphate acyltransferase 4, Q86UL3",listed as a hit,[44],yes
"Charged multivesicular body protein 2a, O43633",listed as a hit,[45],yes
same,listed as a hit,[46],yes
same,listed as a hit,[47],yes
same,listed as a hit,[14],yes
"Charged multivesicular body protein 1b, Q7LBR1",listed as a hit,[45],yes
same,listed as a hit,[47],yes
"Programmed cell death 6-interacting protein, Q8WUM4",listed as a hit,[48],yes
"Peroxiredoxin-4, Q13162",listed as a hit,[49],yes
"Integrin alpha-V, P06756",listed as a hit,[50],yes
